Data as given in paper PMC4552634, “A New Set of Chemical Starting Points with Plasmodium falciparum Transmission-Blocking Potential for Antimalarial Drug Discovery” (PLoS ONE, 2015).
Like-named read-outs stand apart in the source and are kept apart here. The campaign covered roughly 13,000 compounds. About 3,200 (25%) showed an effect of 50% or more. This is one part of the list.

Tested on: P. falciparum stage V gametocytes
Parameters: BacTiter-Glo ATP luminescence viability of purified stage V gametocytes in 384-well plates, per cent inhibition versus DMSO
Settings: 48 h, 5 µM, inhibitor

SMILES: CC(C)C1C(O)=C(c2ccc3ccccc3c2)C(=O)N1CC1CCCCC1 (stereo not drawn) [TCMDC-141719]
- % Inhibition: 18.57%

SMILES: O=C(Nc1cccc(C(F)(F)F)c1)c1ccc(S(=O)(=O)NC2CCN(CC3CCCCC3)C2)cc1 (stereo not shown) [TCMDC-132772]
- % Inhibition: 86.66%

SMILES: COc1ccc2c(CNCCCCCCNCc3c(OC)ccc4cc(OC)ccc34)c(OC)ccc2c1 [TCMDC-137300]
- % Inhibition: 117.1%

SMILES: CCc1c(C)c2ccc3c(c2oc1=O)CN(CCc1ccc(F)cc1)CO3 [TCMDC-125082]
- % Inhibition: 34.69%

SMILES: Oc1ccc(CCNCCCCCNCCCc2ccc(Cl)cc2)cc1O [TCMDC-131279]
- % Inhibition: 112.4%

SMILES: CCNc1cc(C(=O)N[C@@H](Cc2ccccc2)[C@H](O)CNC2(CC)CCCCC2)cc(N2CCCCS2(=O)=O)c1 [TCMDC-135209]
- % Inhibition: 82.14%

SMILES: Clc1ccc(-c2cc(-c3csc(NCCN4CCOCC4)n3)on2)c(Cl)c1 [TCMDC-140322]
- % Inhibition: 15.06%

SMILES: Cc1nnc2c(NC(=O)NC3CCCC3)cc3cc(-c4ccc(CN5CCCCC5)cc4)ccc3n12 [TCMDC-136711]
- % Inhibition: 3.866%

SMILES: CC(=O)c1ccc(NC(=O)Nc2ccc(N(C)c3ccnc(NC4CC4)n3)cc2)cc1 [TCMDC-138767]
- % Inhibition: 82.68%

SMILES: N#Cc1ccc(-c2ccc3nc(N4CCCN(C5CCC5)CC4)ccc3c2)cc1 [TCMDC-136368]
- % Inhibition: 18.23%

SMILES: Cc1ccc(C2=NNC3(S2)C(=O)N(C)c2ccccc23)cc1 (stereo not drawn) [TCMDC-123863]
- % Inhibition: 24.25%

SMILES: O=C(NCCCCCN1CCC(c2c[nH]c3ccccc23)CC1)Nc1ccc(Cl)c(Cl)c1 [TCMDC-139117]
- % Inhibition: 79.3%

SMILES: O=C(Nc1cccc(C(F)(F)F)c1)N1CCOC(CCN2CCC3(CCc4ccccc43)CC2)(c2ccc(Cl)c(Cl)c2)C1 (stereo not shown) [TCMDC-135340]
- % Inhibition: -5.677%

SMILES: O=c1cc(NCCCN(Cc2ccccc2)Cc2ccccc2)[nH]c2ccccc12 [TCMDC-139368]
- % Inhibition: -49.11%

SMILES: CCN1CCC2(c3cccc(OC)c3)Cc3nc4ccccc4c(-c4ccccc4)c3CC2C1 (stereo not shown) [TCMDC-138968]
- % Inhibition: 77.57%

SMILES: CC(C)C(=O)ONC1=NC(C)(C)N(OCCCOc2cc(Cl)c(Cl)cc2Cl)C(NOC(=O)C(C)C)=N1 [TCMDC-131788]
- % Inhibition: -4.555%

SMILES: O=C(CCc1ccc(Cl)cc1Cl)NC1CCC(CN2CCC(c3c[nH]c4ccccc34)CC2)CC1 (stereo not shown) [TCMDC-140296]
- % Inhibition (% Inhibition): -15.31%

SMILES: N#CC1(c2ccccc2)CCN(c2nc(NCCCN3CCCC3=O)nc(N3CCCC4CCCCC43)n2)CC1 (stereo not shown) [TCMDC-139927]
- % Inhibition: -17.2%

SMILES: CC(C)N1CCC(N(Cc2ccc(-c3ccc(C(F)(F)F)cc3)cc2)C(=O)Cn2c(SCc3cccc(F)c3F)nc(=O)c3ccccc32)CC1 [TCMDC-141312]
- % Inhibition: 121.2%

SMILES: CC(C)CCOc1ccc(NC(=O)c2cccs2)cc1 [TCMDC-125121]
- % Inhibition: 83.04%

SMILES: N#Cc1ccccc1C1CCN(C2CCC(Nc3cc(-c4cccnc4)ccn3)CC2)CC1 (stereo not drawn) [TCMDC-134834]
- % Inhibition: -2.713%

SMILES: O=C(/C=C/c1ccc(Cl)c(Cl)c1)NCCCCCCN1CCCN(C(=O)Nc2ccc(F)c(Cl)c2)CC1 [TCMDC-135940]
- % Inhibition: 14.82%

SMILES: Br.CC[C@H]1CN2CCc3cc(OC)c(OC)cc3[C@@H]2C[C@@H]1CC1=NCCc2c1[nH]c1ccc(OCc3ccccc3)cc21 [TCMDC-137627]
- % Inhibition: 69.01%

SMILES: COc1cc(F)c2nccc([C@@H](O)CN3CCC(NCc4ccc5c(n4)NC(=O)CS5)C(F)C3)c2c1 (stereo partly drawn) [TCMDC-141805]
- % Inhibition: -13.4%

SMILES: COc1ccc2nccc([C@@H](O)CN3CCC(NCc4ccc5c(c4)NC(=O)CS5)CC3)c2c1 [TCMDC-141058]
- % Inhibition: 3.469%

SMILES: O=C(c1cccc(-c2noc(C(F)(F)F)n2)c1)N1CCN(c2ccncc2)CC1 [TCMDC-132423]
- % Inhibition: 9.188%

SMILES: Cc1ccc(CN2CCN(c3cc4c(cc3Cl)CCN4C(=O)Cc3ccc(Cl)c(NC(=O)Nc4cccc(C#N)c4)c3)CC2)cc1 [TCMDC-139471]
- % Inhibition: 12.97%

SMILES: COc1ccc(C(C)Nc2nc(N)c3cc(OC)c(OC)cc3n2)cc1.Cl (stereo not shown) [TCMDC-131891]
- % Inhibition: 10.29%

SMILES: O=C(N[C@@H](CC1CCCCC1)C(=O)NC1CCCc2ccccc21)c1ccc(O)c(-c2ccc(Cl)c(Cl)c2)c1 (stereo partly drawn) [TCMDC-140869]
- % Inhibition: 28.8%

SMILES: OC1(Cc2ccccc2)CCN(Cc2cccc(-c3c[nH]c4nc(NC5CCCC5)ncc34)c2)CC1 [TCMDC-133773]
- % Inhibition: -59.82%

SMILES: Cn1cc(C2CCN(CCCCNC(=O)c3ccc(-c4ccc(C(F)(F)F)cc4)c(CO)c3)CC2)c2ccccc21 [TCMDC-138748]
- % Inhibition: 65.02%

SMILES: Cc1cccc2nc(-c3ccc(-c4ccc(CN5CCCC(O)C5)cc4)cc3)[nH]c12.O=C(O)C(F)(F)F (stereo not shown) [TCMDC-133826]
- % Inhibition: 35.59%

SMILES: COc1ccc(F)cc1-c1ccc(C(=O)N2CCCN(c3ccc(C(F)(F)F)cn3)CC2)cc1 [TCMDC-133384]
- % Inhibition: -50.34%

SMILES: CCOc1ccccc1NC(=O)Nc1ccc2c(c1)CCN(C1CCC1)CC2 [TCMDC-135951]
- % Inhibition: 31.77%

SMILES: O=C(NCCCNc1ccc2ccccc2n1)c1cc2c(Cl)cc(Cl)cc2[nH]1 [TCMDC-140378]
- % Inhibition: 3.853%

SMILES: CSc1ccc(CN2CCC(NC(=O)c3ccc(-c4cccc(Cl)c4)s3)CC2)cc1 [TCMDC-134341]
- % Inhibition: 12.93%

SMILES: Cc1cc(N/N=C/c2ccccc2[N+](=O)[O-])c2ccccc2n1 [TCMDC-123978]
- % Inhibition: -75.07%

SMILES: CCCCCCCN1CC[C@@H](CCCc2ccnc3ccc(OCCCCNC(N)=NO)cc23)[C@@H](CC)C1 [TCMDC-139839]
- % Inhibition: 107.7%

SMILES: COc1ccc(Nc2nc(C)cc(NCc3ccc(-c4c(C)noc4C)cc3)n2)cc1 [TCMDC-134024]
- % Inhibition: -1.002%

SMILES: CC(C)Cn1c(Sc2ccc(C#N)c([N+](=O)[O-])c2)nnc1-c1cccc(Cl)c1 [TCMDC-135580]
- % Inhibition: 40.84%

SMILES: N=C(N)c1ccc(-c2cc3ccc(C(=N)N)cc3[nH]2)cc1 [TCMDC-123458]
- % Inhibition: 53.3%

SMILES: CN1CCCC1CNS(=O)(=O)c1ccc(C(=O)NCC2CC2)cc1 (stereo not shown) [TCMDC-133683]
- % Inhibition: 0.07982%

SMILES: CC1(C)[C@H]2CC[C@@H](CNc3nc(NCCc4cnc[nH]4)nc(NCc4cc(F)ccc4F)n3)[C@@H]1C2 [TCMDC-139317]
- % Inhibition: -2.684%

SMILES: CCC[C@@H]([C@@H](CC1CCCCC1)C(=O)N[C@@H](CCOC(=O)NCC)C(=O)Nc1nccs1)N(O)C=O [TCMDC-138145]
- % Inhibition: 41.2%

SMILES: CCN(CCN(C)C)Cc1ccc(-c2ccc(NS(=O)(=O)c3cccc(Cl)c3)cc2)cc1 [TCMDC-136601]
- % Inhibition: 2.097%

SMILES: CC(=O)Nc1ccc(S(=O)(=O)Nc2c(C)cc(Cc3cnc(N)nc3N)cc2C)cc1 [TCMDC-137632]
- % Inhibition: -8.406%

SMILES: O=C(NCCCCN1CCC(c2ccc3c(c2OCc2ccncc2)CCCC3)CC1)c1ccc(NC(=O)c2ccc(Cl)cc2)cc1 [TCMDC-138725]
- % Inhibition: 119.9%

SMILES: COc1ccc(NC(=O)Nc2ccc(-c3ccccc3)cc2)cc1Cn1cnc(N2CCCNCC2)cc1=O [TCMDC-134316]
- % Inhibition: 22.91%

SMILES: Fc1ccc(Nc2n[nH]c(CNC3CCN(Cc4ccc(Cl)c(Cl)c4)CC3)n2)cc1 [TCMDC-138655]
- % Inhibition: -23.76%

SMILES: CCOC(=O)N1CCN(CCCCCNc2cc(C)nc(/N=C(\N)Nc3ccc(Cl)cc3)n2)CC1 [TCMDC-138013]
- % Inhibition: 60.55%

SMILES: CC(=O)Nc1nc(C(=O)Nc2cccc(-c3ccc(-c4nc5cccc(C)c5[nH]4)s3)c2)cs1 [TCMDC-137132]
- % Inhibition: -23.79%

SMILES: COC(=O)c1cccc(CNCc2cccc(-c3ccc(-c4nc5cc(C(F)(F)F)ccc5[nH]4)cc3)c2)c1.O=C(O)C(F)(F)F [TCMDC-132955]
- % Inhibition: -38.35%

SMILES: CC(Cl)=CCc1c(C)[nH]c2c(ccc3ccccc32)c1=O [TCMDC-124085]
- % Inhibition: 30.93%

SMILES: FC(F)(F)c1ccc2c(NCCc3ccccc3)ccnc2c1 [TCMDC-138552]
- % Inhibition: -21.17%

SMILES: COc1ccc(C(=O)Nc2ccc(-c3ccc([N+](=O)[O-])cc3)cc2)cc1CCCN(C)C [TCMDC-132090]
- % Inhibition: 0.6115%

SMILES: Cc1c2ccncc2c(C)c2c1[nH]c1cc(Cc3ccccc3)c(O)cc12 [TCMDC-132053]
- % Inhibition: 89.31%

SMILES: Cc1cc(CN2CC[C@H](NC(=O)c3ccc(Cl)c(Cl)c3)C2)ccc1OCCCN(C)C [TCMDC-140278]
- % Inhibition: 26.92%

SMILES: O=C(/C=C/c1ccc(Cl)c(Cl)c1)NCc1ccc(CN2CCC(c3c[nH]c4ccccc34)CC2)cc1 [TCMDC-139405]
- % Inhibition: -66.38%

SMILES: O=C(CCc1ccc(Cl)cc1Cl)NC1CCC(CN2CCC(c3c[nH]c4ccccc34)CC2)CC1 (stereo not shown) [TCMDC-140262]
- % Inhibition (% Inhibition): -48.76%

SMILES: CN(CCCCCNC(=O)/C=C/c1ccc(Cl)c(Cl)c1)CCc1c[nH]c2ccccc12 [TCMDC-139327]
- % Inhibition: -26.77%

SMILES: CC(=O)Nc1ccc(COc2ccc(Nc3ccnc4cc(-c5ccccn5)ccc34)cc2)cc1 [TCMDC-138206]
- % Inhibition: 116.6%

SMILES: N=c1c2c(n(Cc3ccccc3)c3c1CCC3)CCCC2 [TCMDC-124229]
- % Inhibition: -1.262%

SMILES: N=C(N)NN=CC(=O)Nc1ccc(C(F)(F)F)cc1 [TCMDC-137560]
- % Inhibition: 10.99%

SMILES: N#Cc1cc([N+](=O)[O-])ccc1-n1nc(C(N)=O)n(Cc2cccc(F)c2)c1=S [TCMDC-134721]
- % Inhibition: 80.05%

SMILES: O=C(/C=C/c1ccc(Cl)c(Cl)c1)N1CCC(NCc2c[nH]c3ccccc23)CC1 [TCMDC-134197]
- % Inhibition: -0.4755%

SMILES: CN1CCN(c2cc(NC(=O)c3ccc(-c4ccc(C#N)cc4)cc3)ccc2Cl)CC1 [TCMDC-138670]
- % Inhibition: -41.42%

SMILES: O=C(NCCCCN1CCC(c2ccc3c(c2OCC(O)c2ccc(Cl)cc2)CCCC3)CC1)c1ccc(-c2ccc(C(F)(F)F)cc2)cc1 (stereo not shown) [TCMDC-138749]
- % Inhibition: 115%

SMILES: Cc1ccc(Nc2nc(NN=Cc3ccc(-c4ccc([N+](=O)[O-])cc4)o3)nc(N3CCOCC3)n2)cc1Cl [TCMDC-123853]
- % Inhibition: 16.13%

SMILES: CN1CCN(CC(O)CNC(=O)Nc2ccc(Cl)cc2)CC1 (stereo not drawn) [TCMDC-134633]
- % Inhibition: 21.11%

SMILES: Nc1ncc(-c2ccccc2)cc1/C=C/c1cccnc1 [TCMDC-135534]
- % Inhibition: 59.51%
